Bioassay records as filed in PubChem BioAssay.
PfHsp40 rescue: rescue of PfHsp40-mediated yeast toxicity. 340,000 tested, 0.68% active. growth rescue, % at 12.5 µM. S. cerevisiae expressing PfHsp40, growth rescue, ATP luminescence; in the data active = growth rescue above about 28%, passing the limit was not always enough;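 also: yeast W303a lacking pdr1 and pdr3 grown in galactose medium; growth measured after three days at 30 °C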
TcdB inh: inhibitors of Clostridioides difficile toxin B glycohydrolase | TcdB glycohydrolase enzymatic assay, plate reader | 350,000 tested, 0.24% active | AID 652162 | inhibition, % at 9.99 µM; in the data active = inhibition above about 10%
Target sequence (P18177 whole entry, looked up): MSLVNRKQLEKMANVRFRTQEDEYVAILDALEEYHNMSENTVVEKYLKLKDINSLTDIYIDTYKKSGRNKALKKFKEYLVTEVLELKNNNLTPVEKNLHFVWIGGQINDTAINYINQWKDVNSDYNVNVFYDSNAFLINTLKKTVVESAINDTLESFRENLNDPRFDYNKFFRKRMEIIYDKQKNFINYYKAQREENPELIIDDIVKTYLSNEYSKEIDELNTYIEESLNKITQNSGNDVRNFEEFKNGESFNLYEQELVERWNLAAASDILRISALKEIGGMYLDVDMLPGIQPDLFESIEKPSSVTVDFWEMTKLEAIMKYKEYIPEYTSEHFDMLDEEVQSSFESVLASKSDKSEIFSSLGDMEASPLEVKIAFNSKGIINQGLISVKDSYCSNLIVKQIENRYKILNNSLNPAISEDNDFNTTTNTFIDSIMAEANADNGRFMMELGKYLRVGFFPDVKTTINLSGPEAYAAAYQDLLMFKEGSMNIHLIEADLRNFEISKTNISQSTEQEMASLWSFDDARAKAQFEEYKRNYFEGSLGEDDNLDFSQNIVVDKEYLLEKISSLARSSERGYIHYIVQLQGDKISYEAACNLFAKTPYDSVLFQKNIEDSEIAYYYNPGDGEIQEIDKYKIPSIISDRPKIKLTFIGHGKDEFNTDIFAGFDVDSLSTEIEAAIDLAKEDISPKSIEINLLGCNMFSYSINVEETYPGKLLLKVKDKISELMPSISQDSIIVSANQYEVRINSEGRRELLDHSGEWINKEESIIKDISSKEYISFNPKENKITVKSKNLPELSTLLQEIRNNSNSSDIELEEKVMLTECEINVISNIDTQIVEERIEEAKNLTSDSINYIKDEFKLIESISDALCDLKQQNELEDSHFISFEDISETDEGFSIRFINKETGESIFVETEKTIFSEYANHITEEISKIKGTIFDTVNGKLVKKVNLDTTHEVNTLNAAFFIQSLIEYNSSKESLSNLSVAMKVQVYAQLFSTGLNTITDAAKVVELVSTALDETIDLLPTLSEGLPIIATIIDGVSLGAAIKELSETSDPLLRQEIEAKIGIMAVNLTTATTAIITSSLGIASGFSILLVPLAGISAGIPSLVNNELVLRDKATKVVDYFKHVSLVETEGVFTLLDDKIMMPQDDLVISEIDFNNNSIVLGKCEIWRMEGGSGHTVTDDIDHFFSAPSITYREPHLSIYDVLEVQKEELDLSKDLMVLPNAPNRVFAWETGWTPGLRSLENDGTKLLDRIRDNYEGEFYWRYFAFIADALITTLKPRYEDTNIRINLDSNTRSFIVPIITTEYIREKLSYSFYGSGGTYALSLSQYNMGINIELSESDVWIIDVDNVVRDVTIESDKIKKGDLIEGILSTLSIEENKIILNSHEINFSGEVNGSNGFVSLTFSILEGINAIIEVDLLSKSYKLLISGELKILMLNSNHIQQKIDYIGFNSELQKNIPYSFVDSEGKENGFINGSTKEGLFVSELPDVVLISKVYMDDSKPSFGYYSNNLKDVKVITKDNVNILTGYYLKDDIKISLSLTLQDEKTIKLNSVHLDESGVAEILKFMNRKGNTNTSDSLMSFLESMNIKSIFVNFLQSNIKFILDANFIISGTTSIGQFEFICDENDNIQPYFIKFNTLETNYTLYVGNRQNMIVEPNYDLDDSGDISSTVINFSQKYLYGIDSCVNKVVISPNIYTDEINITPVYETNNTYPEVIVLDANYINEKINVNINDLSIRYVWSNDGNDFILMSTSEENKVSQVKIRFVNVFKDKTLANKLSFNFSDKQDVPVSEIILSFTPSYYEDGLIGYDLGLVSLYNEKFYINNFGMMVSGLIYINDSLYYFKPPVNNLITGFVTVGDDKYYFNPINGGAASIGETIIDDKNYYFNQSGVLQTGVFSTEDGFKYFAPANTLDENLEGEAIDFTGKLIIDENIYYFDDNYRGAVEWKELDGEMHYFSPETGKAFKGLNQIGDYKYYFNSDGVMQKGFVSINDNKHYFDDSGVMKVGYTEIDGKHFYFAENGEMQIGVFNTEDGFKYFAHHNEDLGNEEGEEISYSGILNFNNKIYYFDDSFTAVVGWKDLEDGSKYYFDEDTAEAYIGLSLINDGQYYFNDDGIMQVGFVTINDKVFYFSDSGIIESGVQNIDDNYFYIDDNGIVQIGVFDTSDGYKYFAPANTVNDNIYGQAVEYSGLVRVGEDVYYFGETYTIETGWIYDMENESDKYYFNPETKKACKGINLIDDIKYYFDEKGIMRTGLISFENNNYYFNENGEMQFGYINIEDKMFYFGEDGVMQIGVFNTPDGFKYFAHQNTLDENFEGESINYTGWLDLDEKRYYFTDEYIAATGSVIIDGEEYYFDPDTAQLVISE
Sa RN4220 lethal: kills Staphylococcus aureus RN4220; S. aureus RN4220 growth, OD600, 16 h; inhibition, % (test concentration not listed); 330,000 tested, 0.33% active; AID 1259311; in the data active = inhibition above about 85%;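 also: plate controls were untreated cells for no effect and reference antibiotic for full effect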
PrP 5UTR inh: inhibition of PrP 5' UTR reporter expression; AID 488862; cell-based PrP 5' UTR mRNA reporter, plate reader; 340,000 tested, 0.35% active; inhibition, % (no concentration beside the values); in the data active = inhibition above about 52%; also: 0 = median of the neutral control wells
ugtP null kill: growth inhibition of S. aureus ugtP deletion strain. S. aureus RN4220 ugtP deletion, OD600 growth, 16 h. 330,000 tested, 0.54% active. growth inhibition, % (test concentration not listed); in the data active = growth inhibition above about 68%;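 also: plate controls were untreated wells for no effect and antibiotic for full effect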
An asterisk follows results filed as active; nt = not tested or not shown; ! = not active in a repeat. Only some compounds are listed: those with a hit (about 1.2% of all), similar ones and a draw of the others.

SMILES	PfHsp40 rescue	TcdB inh	Sa RN4220 lethal	PrP 5UTR inh	ugtP null kill
C[C@@H]1CN([C@@H](C)CO)C(=O)c2cc(NS(=O)(=O)c3cn(C)cn3)ccc2O[C@@H](C)CCCCO[C@H]1CN(C)C(=O)Nc1ccc(F)cc1	nt	0	nt	nt	nt
CCOC(=O)C(=O)NNc1ccc(C)cc1	4	nt	6	-5	7
Cc1ccc(C(=O)CSc2nnc(-c3ccc4[nH]c(C)c(C)c4c3)o2)cc1C	0	nt	18	-35	98*
Cc1ccc(-c2nnc(Oc3cccc(C)c3)c3ccccc23)cc1	0	nt	-5	-42	5
COc1cccc(CNc2ncnc3ccc(-c4c(C)noc4C)cc23)c1	33*	1	17	5	18
O=C(Nc1ccc(Cl)cc1)N1C[C@@H]2[C@H](c3ccccc31)[C@@H](CO)N2C(=O)C1CC1	nt	0	nt	nt	nt
Cc1ccccc1OCC(=O)NN=Cc1ccc([N+](=O)[O-])o1	nt	nt	11	nt	22
CCCCc1cn(CC2CCC(C3CCC(Cn4cc(CCCC)nn4)O3)O2)nn1 (stereo not drawn)	nt	nt	-1	nt	-3
CC(C)C(=O)Nc1cccc(NC(=S)NC(=O)c2ccc(Cl)cc2)c1	-1	nt	2	-37	83*
CNC[C@H](Cc1ccccc1)NC[C@@H](Cc1cccc2ccccc12)NCCc1ccc(C)cc1	1	1	nt	-3	nt
CC1(C)C(=O)CC[C@@]2(C)C1CC[C@]1(C)C2C(=O)C=C2C3C[C@@](C)(C(=O)O)CC[C@]3(C)CC[C@@]21C (stereo partly drawn)	nt	nt	15	nt	31
CCc1ccc(OCC(=O)NNC(=S)NC(=O)C2CC2)c(Br)c1	48*	1	69	-22	37
Cc1ccc(NC2=CC(=O)C(=O)c3ccccc32)cc1	1	nt	57	-5	38
COc1ccc(-c2ccc3c(c2)[C@H]2[C@H](CCN2C(=O)C2CC2)[C@H](CO)N3C)cc1	nt	0	nt	nt	nt
Cc1ccc(-c2n[nH]c(=S)n2N=Cc2ccco2)cc1	nt	nt	9	nt	1
Cc1cc(Nc2ccc(Cl)cc2)nc(-c2ccccc2O)n1	72*	0	-14	-1	6
C=CCOc1ccc(CNc2ccc3[nH]c(=O)[nH]c3c2)cc1OC	2	-1	5	-12	16
CC(=O)c1ccc(NC(=O)c2ccc3nc(C)sc3c2)cc1	3	1	3	-35	5
COc1cccc(-c2sc3ccc(OC)cc3c2-c2ccc(OCCN3CCCC3)cc2)c1	40*	nt	95*	-23	90*
CCC(C)n1c(=O)c(C(=O)Nc2ccccc2S(N)(=O)=O)c(O)c2ccccc21 (stereo not drawn)	0	nt	103*	6	76
COc1cccc(S(=O)(=O)N[C@H]2C=C[C@@H](CC(=O)NC3Cc4ccccc4C3)O[C@@H]2CO)c1	nt	-2	nt	nt	nt
C[C@@H]1CC=C[C@H]2[C@H]1C(=O)N(Cc1ccccc1)[C@H]2c1ccc2ccccc2c1/C=C/c1ccccc1	-1	0	nt	-2	nt
CCCNC(=O)C[C@@H]1CC[C@@H]2[C@H](COc3ccc(NC(=O)c4cccc(F)c4)cc3C(=O)N2C)O1	nt	-1	nt	nt	nt
C[C@H](CO)N1C[C@H](C)[C@@H](CN(C)CC2CCCCC2)Oc2ccc(NC(=O)CCN3CCOCC3)cc2C1=O	-2	10*!	-15	-18	-1
CC(C)(C)c1cc([N+](=O)[O-])cc(C(C)(C)C)c1O	nt	-5	88*	nt	93*
SMILES	PfHsp40 rescue	TcdB inh	Sa RN4220 lethal	PrP 5UTR inh	ugtP null kill
O=C(NN=Cc1cccnc1)c1ccccc1OCc1ccc(Br)cc1	nt	nt	9	nt	11
Cc1ccc(S(=O)(=O)NN2C(=O)/C(=C/c3ccc(F)cc3)SC2=S)cc1	0	1	85*	-24	89*
CCOC(=O)NN=C(CCC(=O)O)c1cccs1	nt	nt	6	nt	4
CCN(C(=O)COC(=O)c1cccnc1SC)C1CCCCC1	2	15*	1	-41	-4
Cn1nnnc1N=N/C(=N/Nc1ccccc1)c1ccccc1	234*	1	nt	13	nt
C/C(=N\Nc1ncc(Cl)cc1Cl)c1ccc(OC(F)F)cc1	-1	nt	nt	-29	nt
O=C(Nc1ccc(C(F)(F)F)cc1)N[C@H]1C=C[C@H](CC(=O)N2CCCCC2)O[C@@H]1CO	nt	0	nt	nt	nt
O=C(CN1C(=O)COc2ccccc21)NCCCN1CCN(c2ccccc2F)CC1	-1	2	-5	-13	-6
O=c1c2cc(Cl)ccc2nc(-c2ccc([N+](=O)[O-])cc2)n1O	179*	1	8	-27	-6
Cn1c(SCc2nnc(-c3ccccc3)o2)nc2ccccc21	0	13*	9	-19	-1
CO[C@@H]1CN(C)C(=O)c2ccc(NC(C)=O)cc2OC[C@H](C)N(CC2CC2)C[C@H]1C	nt	1	nt	nt	nt
COc1ccc(CNC(=O)c2cc3c(s2)CN(Cc2ccccc2)C3)cc1	0	10*	0	-19	3
CC(C)NC(=O)N[C@H]1CC[C@H](CCNC(=O)C2CCOCC2)O[C@@H]1CO	nt	1	nt	nt	nt
FC(F)(F)c1ccc(Cl)c(NC(=S)NN=Cc2ccccc2C(F)(F)F)c1	nt	nt	6	nt	86*
COc1cccc(-n2c(SCC(=O)N3CCOCC3)nnc2-c2c[nH]c3ccccc23)c1	1	11*	-10	1	-9
Oc1ccc(Cl)cc1C1=NNC(c2cccs2)C1 (stereo not drawn)	0	1	96*	-28	99*
C[C@@H]1CN([C@H](C)CO)C(=O)Cc2cc(NC(=O)c3ccncc3)ccc2O[C@@H]1CN(C)C(=O)Nc1ccccc1	nt	-1	nt	nt	nt
CN(C)c1ccc(NC(N)=S)cc1	-2	-34	5	-37	-2
Cc1ccc(Cn2ncn3c(cc4ccccc43)c2=O)cc1	2	nt	2	-14	93*
COCC(=O)N1CC[C@@H]2[C@@H](CO)N(C)c3ccc(-c4ccccc4)cc3[C@@H]21	nt	13*	nt	nt	nt
c1ccc2c(-c3c[nH]c4ccccc34)c3ccccc3nc2c1	37*	nt	3	-19	57
COc1ccc(NC(=O)N(C)CC2Oc3ccc(NC(=O)NC(C)C)cc3CC(=O)N(C(C)CO)CC2C)cc1 (stereo not drawn)	nt	nt	0	nt	-10
O=C(COc1ncnc2ccccc12)NCCc1ccc(F)cc1	-1	13*	6	-20	-1
CNCC(Cc1ccccc1)NCC(Cc1cccc2ccccc12)NCCc1ccc(C)cc1 (stereo not drawn)	nt	nt	101*	nt	100*
COCC(=O)N1CC[C@@H]2[C@H]1c1cc(-c3ccc(F)cc3)ccc1N(C)[C@H]2CO	nt	15*	nt	nt	nt
O=C1c2ccccc2NC(c2ccc(Cl)cc2Cl)N1O (stereo not drawn)	292*	nt	-9	20	-6
CCN1C(=O)c2cccc3c(S(=O)(=O)Nc4nc(C)cs4)ccc1c23	1	nt	28	-24	95*
Nc1nc(N)c2cc(Sc3ccc4ccccc4c3)ccc2n1	nt	1	100*	nt	99*
COc1ccc(/C=C/C(=O)NCC2COc3ccccc3O2)c(OC)c1 (stereo not drawn)	-1	1	-5	-41	99*
